From PubChem BioAssay AID1813 (Broad Institute, 2009)
About 2,500 (0.83%) of roughly 300,000 compounds were called active. For the sample, actives were picked, then their nearest neighbours and some compounds at random. Values without a mark were called inactive. No stated cut-off is given here; in the data, active means inhibition above about 60%; inconclusive means no clear call, values can overlap the other calls; inactive means below that.

Assay: 5' untranslated region of α-synuclein, MLPCN primary screen (AID 1813);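 further: H4 neuroglioblastoma cells stably carrying SNCA 5'UTR luciferase fusion; 0% = DMSO wells and 100% = positive control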
Settings: alpha-synuclein 5'UTR reporter, inhibitor activity; hits give high values; tested at 7.5 µM

Row | SMILES | inhibition
1 | COc1ccc2c(c1)CCc1cn3ncc(C#N)c3nc1-2 | 68.1% (active)
2 | O=c1oc2ccccc2cc1-c1cn(-c2ccccc2)c(=S)[nH]1 | 119% (active)
3 | Cc1ccc(CC(=O)N(C)CC(=O)N(CC(C)C)c2c(N)n(CC(C)C)c(=O)[nH]c2=O)cc1C | 15%
4 | CC(=O)Nc1ccc(N2C(=O)C3C4CC(=O)C(c5ccccc54)C3C2=O)cc1 (stereo not given) | 17.3%
5 | CCC1CO/C(=C(\C(=C(Cl)Cl)N2CCOCC2)[N+](=O)[O-])N1 (stereo not given) | -4.02%
6 | O=c1cc(-c2ccccc2)[nH]c2cc(F)ccc12 | 93.3% (active)
7 | O=C(c1ccc(OC2CCN(C/C=C/c3ccc(F)cc3)CC2)cc1)N1CCCCC1 | -17.6%
8 | O=C(O)C1CCCCC1C(=O)N1CCN(S(=O)(=O)c2ccc(F)cc2)CC1 (stereo not given) | -5.32%
9 | O=C(N/N=C/c1ccoc1)c1ccc(Cl)cc1Cl | -0.701%
10 | Cc1cc(OCc2ccc(C(=O)Nc3ccc(C(=O)O)cc3)o2)ccc1Cl | 32.2%
11 | CCCCCN(C(=O)NC(=O)Nc1ccccc1C)S(C)(=O)=O | -36.2%
12 | CCOC(=O)C1C(=O)NCC1c1ccccc1 (stereo not given) | -12.2%
13 | COc1ccc(NC(=O)/C(Cl)=C(/Cl)S(=O)Cc2ccc(C)cc2)cn1 (stereo not given) | 106% (active)
14 | Cc1cc(C(=O)CCl)c(C)n1CC1COc2ccccc2O1 (stereo not given) | 21.1%
15 | CC(Sc1nnc(COc2ccccc2)n1-c1ccccc1)C(=O)O (stereo not given) | -1.97%
16 | CN(C)CCNC(=O)c1[nH]nc2c1CCc1ccccc1-2 | -73.6%
17 | Cc1cccn2c(=O)c3cc(C(=O)NCC4CCCO4)c(=N)n(Cc4ccc(F)cc4)c3nc12 (stereo not given) | 9.52%
18 | CCCCCc1ccc(-c2ccc(OCC)cc2)nc1 | 79.7% (active)
19 | Cc1ccsc1C(=O)OCC(=O)c1cc(C)n(CC2CCCO2)c1C (stereo not given) | 79.6% (active)
20 | CC(=O)c1ccc(Oc2cc(C)nc(-n3nc(C)cc3C)n2)cc1 | 80.1% (active)
21 | CCCN(CC(=O)Nc1ccc(OC)c(OC)c1)CC(=O)Nc1ccc(F)c(F)c1F | 3.66%
22 | CCCc1cc(=O)[nH]c(SCC(=O)OCc2ccccc2)n1 | 13.7%
23 | COc1ccc(Br)c2c1C(=O)CC2 | 8.26%
24 | O=C(CCN1C(=O)c2ccncc2C1=O)Nc1cc(F)ccc1F | 10.3%

Row | SMILES | inhibition
25 | COc1cc(OC)cc(C(=O)NC2CCN(C(=O)N3c4ccccc4Sc4ccccc43)CC2)c1 | 47.3%
26 | CN(c1ccc2nc3ccccc3c(=O)n2n1)C1CCCCC1 | 119% (active)
27 | CSc1nnc(NC(=O)c2nc(S(=O)(=O)Cc3ccc(C)cc3)ncc2Cl)s1 | -15.6%
28 | CCCCN(C)CCNC(=O)CSCc1ccc(C)cc1 | 0.318%
29 | CCCOc1ccccc1C1CC(=O)Nc2cc3c(cc21)OCO3 (stereo not given) | 111% (active)
30 | COc1cc2ccccc2cc1C(=O)Nc1nc(C)c(C(C)=O)s1 | -106%
31 | CC1=NN(/C(=N\c2nnc(C)s2)Nc2ccccc2)[C@H](c2ccc(C)cc2)S1 | -19.5%
32 | CCOC(=O)c1c(C)[nH]c2c1-c1ccccc1C(=O)C2=O | 99.5% (active)
33 | CC(C)(C)c1ccc(OC2=CS(=O)(=O)c3ccccc32)cc1 | -110%
34 | Cc1cccc(-[n+]2c(-c3cccc(Br)c3)[nH]c3nc4ccccc4nc32)c1 | 73.9% (active)
35 | CC(C)CNC(=O)COC(=O)c1ccccc1OCC(=O)Nc1ccc(Br)cc1 | 1.89%
36 | COc1ccc(S(=O)(=O)Nc2ccc3c(c2)OCO3)cc1Cl | -17.5%
37 | COC(=O)C(C)n1cnc2c(nnn2-c2cccc(Cl)c2)c1=O (stereo not given) | -6.77%
38 | c1ccc(NCc2cccc3ccccc23)nc1 | 19.1%
39 | COc1ccc(C(C)=O)cc1COc1ccc(Cl)c(C)c1 | 50.7%
40 | COc1ccc(-c2nn(C)c(=O)c3ccccc23)cc1CNC(=O)C1CCCCC1 | -1.05%
41 | CNC(=O)c1csc(Cc2c(Cl)sc3ccc(Cl)cc23)n1 | -10.2%
42 | Cc1cc(Oc2ccc(Cl)cc2)nc(SCC(=O)c2ccccc2)n1 | 27.8%
43 | COc1ccc(-c2oc3ncn(Cc4ccco4)c(=N)c3c2-c2ccc(OC)cc2)cc1 | 36%
44 | O=S(=O)(c1ccc(F)cc1)N1CCN(C(=S)NC2CCCC2)CC1 | 4.9%
45 | CC(C)(C)c1ccc(C(=O)NCc2ccco2)cc1 | -180%
46 | Oc1ccc(N=Nc2nccs2)c(O)c1 | 24.3%
47 | CSc1nc(N(C)NC(=O)c2cccc(C)c2)c2ccccc2n1 | 114% (active)
48 | Cc1noc(C)c1/C=N/Nc1ccc2ccccc2n1 | -146%

Row | SMILES | inhibition
49 | CC(=O)N1C(C)c2ccccc2C(C)(C)CC12CCCCC2 (stereo not given) | -9.23%
50 | CC(=O)c1ccc(S(=O)(=O)N2CCC3(CC2)OCCO3)cc1 | -7.06%
51 | Cc1cccn2c(=O)c3cc(C(=O)NCCN4CCOCC4)c(=N)n(Cc4cccnc4)c3nc12 | 97% (active)
52 | CCCNC(=O)N1CCN(C(=O)NCCC)CC1 | 8.45%
53 | Cc1nnc(N/N=C/c2ccccn2)[nH]c1=O | 117% (active)
54 | CCc1ccc2nc(N(CCCN(C)C)C(=O)c3ccc4c(c3)OCCO4)sc2c1 | -34.6%
55 | CC(=NCc1ccco1)c1c(C(F)(F)F)[nH]n(-c2nc3ccccc3s2)c1=O | -117%
56 | C=CCn1c(C)cc(C(=O)CN2C(=O)c3ccccc3C2=O)c1C | 47.1%
57 | COc1cccc(/C=C2\C=C(c3ccc(C)cc3)OC2=O)c1OC(C)=O | -65.8%
58 | COc1ccc(NC(=O)CSc2ccc(-c3ccco3)nn2)c(OC)c1 | 7.22%
59 | COc1ccc(CN(C)C(C)C(=O)NC2CCCc3ccccc32)cc1 (stereo not given) | 8.59%
60 | Nc1nonc1-n1nnc(C(=O)N/N=C/c2ccccc2O)c1CN1CCCC1 | 14.3%
61 | Cc1ccc2sc(N(CCN(C)C)C(=O)/C=C/c3cccs3)nc2c1C | -3.93%
62 | NC(=O)COC(=O)c1ccc2c(c1)C(=O)N(Cc1ccco1)C2=O | -5.55%
63 | Cc1ccc2nc(-c3ccc(Br)cc3)cn2c1 | 63.2% (active)
64 | Cc1nc2ccccc2nc(=O)c1NNc1ccc([N+](=O)[O-])cc1 | -109%
65 | CCOC(=O)N1CCN(S(=O)(=O)c2ccc(C(=O)Nc3ccc(F)cc3F)cc2)CC1 | 69.5% (active)
66 | CCOc1cc2[nH]c(=S)n(Cc3ccc(C(=O)N4CCN(C)CC4)cc3)c(=O)c2cc1OCC | 86.1% (active)
67 | COC(=O)c1c(NC(=O)c2ccc(S(=O)(=O)N3CCOCC3)cc2)sc2c1CCN(C(C)C)C2 | -85.3%
68 | Cc1nn(CC(=O)Nc2nc3ccccc3s2)c(C)c1[N+](=O)[O-] | 5.8%
69 | CCCCCOc1ccc(/C=C/C(=O)NCCc2nc3ccccc3[nH]2)cc1OC | 14.1%
70 | CC(N)C12CC3CC(CC(O)(C3)C1)C2 (stereo not given) | 11.6%
71 | Cc1ccc2c(c1)NCC(C(=O)NC1CCC(C)CC1)O2 (stereo not given) | -67.9%
72 | CCCCCN(C(=O)NC(=O)Nc1cccc(C)c1C)S(C)(=O)=O | -23.1%

Row | SMILES | inhibition
73 | COc1ccccc1N=Cc1c(O)c2ccccc2oc1=O | 3.79%
74 | CCOc1cc(N2CCOCC2)c(OCC)cc1NC(=O)COc1cccc(Cl)c1 | 9.4%
75 | O=C(COC(=O)c1ccc(Cl)nc1)NCc1ccc2c(c1)OCO2 | 17.3%
76 | O=C1CCCN2N=C(SCC(=O)Nc3ccc(Br)cc3)SC2=N1 | 10.7%
77 | C=CCOc1ccc(/C=C/C(=O)OCC(=O)NC(C)c2ccc(F)cc2)cc1 (stereo not given) | 5.96%
78 | Brc1ccc(-c2csc(N/N=C/c3ccc4c(c3)OCO4)n2)cc1 | -59.4%
79 | O=C(N/N=C/c1ccc(OC(=O)c2ccccc2Cl)cc1)c1ccc(O)cc1 | -1.64%
80 | C/C(=N\NC(=O)Cc1ccc(F)cc1)c1ccc(F)cc1 | 20.6%
81 | Cc1ccc(C(NC(=O)N2CCCC2)C(Cl)(Cl)Cl)cc1F (stereo not given) | 25.2%
82 | COc1ccc(CC(=O)N/N=C(\C)c2ccccn2)cc1 | 77.7% (active)
83 | COc1ccc(/C=C/C(=O)Nc2cccnc2)cc1OC | -72.4%
84 | Clc1ccc(-c2ncc3ccccn23)c(Cl)c1 | -17.4%
85 | CC(C)C[C@H](CO)Nc1nc(N(C)c2cccc(Cl)c2)c2ncn(C(C)C)c2n1 | 24.9%
86 | COc1ccccc1NC(=O)C1=C(C)Nc2nc3ccccc3n2C1c1cccs1 (stereo not given) | 106% (active)
87 | CCCCCCCCn1c2c(c(=N)c3c1CCC3)CCCC2 | 101% (active)
88 | O=S(=O)(c1ccc(Br)cc1)N1CCC(c2nc3ccccc3[nH]2)CC1 | 78.3% (active)
89 | COc1cccc2c(N/N=C/c3ccco3)cc(C)nc12 | -38.3%
90 | CC(=O)Cc1nsc(NC(=O)c2ccc(Cl)cc2Cl)n1 | -9.27%
91 | CCOc1cc(N2CCOCC2)c(OCC)cc1NC(=O)c1cc(C)nc2ccccc12 | 7.38%
92 | CCCCCc1ccc(-c2cn(Cc3ccc4ccccc4c3)nn2)cc1 | -16.4%
93 | Oc1cccc(/C=N/Nc2ccc(Cl)nn2)c1O | -6.82%
94 | COc1ccc(S(=O)(=O)NCC(c2ccc(C)cc2)N2CCN(C)CC2)cc1OC (stereo not given) | -8.67%
95 | N#Cc1cnn2cc(CCN3CCOCC3)c(-c3ccc(F)cc3)nc12 | 17%
